We go through five compounds from PubChem BioAssay (NCATS).

The nature of assay [1]: AP1 Signaling Pathway (AID 357; active means well fitted curve in either direction with a large enough effect, not every such curve was filed as active;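 further: ME-180 reporter cells stimulated with EGF at its EC50 level; on the % scale 0 is the no-effect control and ±100 the full control effect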). As to conditions: ME-180 AP-1-bla reporter, EGF-induced, beta-lactamase ratio, 5 h; at 7.69 µM (top of the series) unless noted. The method, boiled down:
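Titration-series screen for positive or negative modulators of EC50 EGF-induced signaling in ME-180 cells carrying an AP-1-driven beta-lactamase reporter. After 5 hours at 37 degrees Celsius, CCF4 460nm/530nm emission ratio gave %Activity; AC50 values derived.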

Assay [2] deals with Cytochrome P450 1A2 (Homo sapiens) (UniProt P05177). In words: p450-cyp1a2 (AID 410; calls by dose curve; further: potency means the concentration at half of the fitted maximal effect). The procedure, abridged:
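20nM CYP1A2, 100uM Luciferin-ME (=Km), 100mM KPO4; cpd 10 min RT; +NADPH regen, 60 min RT; stop/detect 20 min; luminescence. Normalized to furafylline 57 uM = full inhibition.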

Assay [3] in a line: NFAT Signaling Pathway (AID 444; active means well fitted curve in either direction with a large enough effect, not every such curve was filed as active;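 further: carbachol stimulus at about its EC50 of 1 µM final; on the % scale 0 is the no-effect control and ±100 the full control effect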). The note with it: Jurkat NFAT-bla M1, carbachol, beta-lactamase ratio, 5 h; at 7.69 µM (top of the series) unless noted. The method, boiled down: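 Read-out: CCF4 FRET ratio (460 nm/530 nm) after 1 h RT dye loading, used for %activity and AC50 from titration series. Cells: Jurkat NFAT-β-lactamase/M1 line, treated with compound plus 1 uM carbachol for 5 h, 37 °C.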

Assay [4] is described as follows: Stat Signaling Pathway (AID 446; active means well fitted curve in either direction with a large enough effect, not every such curve was filed as active;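 further: ME-180 cervical cancer cells given 40 pM IL-6 alongside compound; SIE-controlled beta-lactamase reporter measured as 460/530 nm FRET emission ratio; on the % scale 0 is the no-effect control and ±100 the full control effect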). The note with it: ME-180 (cervical carcinoma) SIE beta-lactamase reporter, IL-6 stimulated, 5 h; at 7.69 µM (top of the series) unless noted. The procedure, abridged: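 FRET read-out (405 nm excitation, 460/530 nm emission) of a beta-lactamase reporter under a STAT-inducible element in ME-180 cervical carcinoma cells. Cells with compound receive 40 pM IL-6 for 5 h. Values are normalised to AC90 stimulation and AC90 JAK-inhibitor controls.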

Assay [5] has as its target Glucocorticoid receptor (Homo sapiens) (UniProt P04150). Kind of assay: GR-GFP Redistribution (AID 450;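 active means compounds whose dose series gives a full or clear partial fitted curve of increased nuclear translocation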; further: potency means the concentration at half of the fitted maximal effect). The note with it: U2OS GR-GFP nuclear translocation, laser cytometry, 2 h.
For assay [6] the target is unchanged. In words: GR-EFC Redistribution (AID 451; calls by dose curve; further: potency means the concentration at half of the fitted maximal effect). As to conditions: CHO-K1 GR-EFC translocation, beta-gal luminescence, 2 h. The method, boiled down:
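Translocation of GR-ED fusion to nuclear EA restores b-gal, read by luminescence after 1 h room-temperature detection. Engineered CHO-K1 biosensor cells, 1,000/well, exposed 2 h at 37 C to titrations up to 46 uM final.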

For assay [7], the target named is 3',5'-cyclic-AMP phosphodiesterase 4B (Homo sapiens) (UniProt Q07343). Kind of assay: qHTS Assay for Inhibitors of PDE-IV (AID 607; active means well fitted activation curve with a large enough effect in the main read-out, with a control signal flat, not every such curve was filed as active; further: % of control where 0% means no effect). The method, boiled down: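 Cell-based read-out of cAMP via a modified cyclic nucleotide-gated channel and membrane potential dye (535/590 nm) in HEK293 cells expressing PDE4 endogenously. Compounds tested up to 22.9 uM final; 100 uM RO 20-1724 reference.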
(In qHTS, concentration-response curves come from the screen itself.)

Assay [8] has as its target Guanine nucleotide-binding protein G(i) subunit alpha-1 (Homo sapiens) (UniProt P63096). Kind of assay: qHTS Assay for Inhibitors of RGS12 GoLoco Motif Activity (Green Fluorophore) (AID 879).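 Further: 0% = labeled peptide with Gαi1 and full inhibition = labeled peptide alone without protein; negative values mean loss of peptide binding seen as reduced polarization.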 The method, boiled down:
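A drop in FITC polarization marked displacement of the FITC-tagged RGS12 GoLoco peptide (10 nM) from Gαi1 (50 nM). Compounds were incubated 10 min at room temperature in Tris pH 7.5 buffer containing 150 mM NaCl, 0.1 mM GDP and 0.05% NP40; unlabeled peptide titration served as control.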

Assay [9] concerns the target Cytochrome P450 3A4 (Homo sapiens) (UniProt P08684). In words: qHTS Assay for Activators of Cytochrome P450 3A4 (AID 885). Further: nearly all actives have a fitted effect of over 65% in size. The method, boiled down:
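Luminescent readout of luciferin formed from 25 uM Luciferin-PPXE (KM level) by 20 nM CYP3A4 in 200 mM KPO4, with 60 min NADPH-driven reaction at room temperature after 10 min compound exposure. Ketoconazole (57 uM) defined 100% inhibition.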

Assay [10] in a line: qHTS Assay for Identification of Small Molecule Antagonists for NFkB Signaling Pathway (AID 895; active means well fitted inhibition curve with a large enough effect in the signal ratio, with a control signal flat, not every such curve was filed as active; the % refers to the signal ratio; further: on the % scale 0 is the no-effect control and ±100 the full control effect). The procedure, abridged: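 Beta-lactamase reporter read-out (460 and 530 nm emission ratio, 405 nm excitation, 2 hrs substrate loading RT) after 5 hr stimulation with 10 pM TNF alpha in compound-treated NFkB-bla ME-180 cells in low-serum medium.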
The nature of assay [11]: qHTS Assay for Identification of Small Molecule Agonists for Thrombopoietin (TPO) Signaling Pathway (AID 917). Further: on the % scale 0 is the no-effect control and ±100 the full control effect. The procedure, abridged: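 Ba/F3 (mouse) + hTPO receptor + GpIIb-promoter luciferase; IL-3 withdrawn overnight; compound + 26 pM TPO (EC50), 24 hrs, 37 C, 5% CO2; Steadylite luminescence, 10 min RT.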
Assay [12] concerns the target Pyruvate kinase PKM (Homo sapiens) (UniProt P14618). Kind of assay: qHTS Assay for Activators of Human Muscle Pyruvate Kinase (AID 954; active means well fitted curve in the direction sought with a large enough effect, not every such curve was filed as active;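 further: 0% = uninhibited enzyme and -100% = no enzyme or full thiadiazolimine inhibition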). The method, boiled down:
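ATP production by PKM2 detected via luciferase luminescence after 1 h room-temperature reaction (0.1 nM enzyme, PEP at Km 0.5 mM, ADP 0.1 mM, pH 7.2 imidazole buffer). Inhibition scaled to no-enzyme control; activation referenced to 0.3 nM enzyme wells.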

The target of assay [13] is Alpha-galactosidase A (Homo sapiens) (UniProt P06280). Kind of assay: Counterscreen for Glucocerebrosidase Inhibitors: qHTS Assay for Human alpha-Galactosidase at pH 4.5 (AID 992). Further: 0% is about no effect. The method, boiled down:
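Fluorogenic 1536-well qHTS at pH 4.5 (citrate, Tween-20): 2 nM enzyme, 80 uM 4-MU-alpha-galactoside, 20 min room temperature, NaOH/glycine stop. Titration 0.7 nM to 77 uM, data normalized to no-enzyme and full-activity controls, Hill-fitted AC50.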
For orientation: A counterscreen serves to expose hits that act by an unwanted route or on another target.

Assay [14] addresses alpha-glucosidase (Oryza sativa, rice) (UniProt Q653V4). In words: Counterscreen for Glucocerebrosidase Inhibitors: qHTS Assay for Rice alpha-Glucosidase at pH 5.0 (AID 997).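 Further: 0% = full activity with enzyme and -100% = basal without enzyme.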 The procedure, abridged: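 Endpoint fluorogenic assay at pH 5.0: compounds (0.7 nM to 77 uM) titrated against 4 nM rice enzyme and 400 uM 4-MU-alpha-glucoside for 20 min at room temperature; NaOH/glycine stop, read ex 365/em 440 nm, Hill-fitted AC50.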

For assay [15], the target named is Muscarinic acetylcholine receptor M1 (Rattus norvegicus) (UniProt P08482). Kind of assay: qHTS Assay for Antagonists of Acetylcholine Muscarinic M1 Receptor: Measurement of IP-One Response (AID 944). Further: nearly all actives have a fitted effect of over 75% in size. The method, boiled down:
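Read-out: HTRF competition between d2-IP1 and Eu-cryptate anti-IP1 antibody, emission 620 and 665 nm. Stimulus was carbachol, EC80 (200 nM), for 30 min in M1-CHO cells (rat receptor), after 10 min compound pre-treatment.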

Assay [16] deals with Mitogen-activated protein kinase 10 (Mus musculus) (UniProt Q61831). Kind of assay: JNK3 AlphaScreen Assay (AID 530; active means well fitted curve in either direction with a large enough effect, not every such curve was filed as active). The procedure, abridged:
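Kinase buffer: 20 mM Tris-HCl pH 7.6, 10 mM MgCl2, 1 mM DTT, 0.1 mM Na3VO4, 0.01% Tween-20; ATP 10 uM. Substrate biotin-GST-cJun(1-79), enzyme from activated HepG2 lysates. Detection by Ser73 phospho-antibody AlphaScreen.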
(Bead proximity is the source of the signal in Alpha formats.)

The target in assay [17] is Pyruvate kinase (Leishmania mexicana) (UniProt Q27686). In words: qHTS Validation Assay for Inhibitors of Leishmania Mexicana Pyruvate Kinase (AID 945).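 Further: 0% = DMSO only neutral control wells.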 The procedure, abridged:
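Compounds are tested as eight-point concentration series. Reactions contain 0.2 nM LmPYK E451W, 0.5 mM PEP, 0.1 mM ADP, 7 mM MgCl2 and 50 mM KCl at pH 7.2, run 1 h at room temperature, then read by PKLight luminescence.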

In assay [18] the target is Cytochrome P450 2C9 (Homo sapiens) (UniProt P11712). Kind of assay: qHTS Assay for Inhibitors and Substrates of Cytochrome P450 2C9 (AID 883). Further: on the % scale 0 is the no-effect control and ±100 the full control effect; nearly all actives have a fitted effect of over 60% in size. The procedure, abridged: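 Turnover of Luciferin-H (100uM, KM) by 10nM human CYP2C9 was measured over 60 min at 37C with NADPH regeneration; inhibitors and some substrates reduce luminescence. Data normalized to sulphaphenazole 57uM.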

Assay [19] concerns the target Cytochrome P450 2D6 (Homo sapiens) (UniProt P10635). Kind of assay: qHTS Assay for Inhibitors and Substrates of Cytochrome P450 2D6 (AID 891). Further: nearly all actives have a fitted effect of over 60% in size. Further: potency means the concentration at half of the fitted maximal effect. The method, boiled down:
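Luminescent read-out of luciferin formed by 5 nM human CYP2D6 demethylating 30 uM Luciferin-ME EGE (Km level) over 60 min at room temperature after NADPH regeneration addition. Data normalized to full inhibition by 1.43 uM quinidine.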

The target of assay [20] is Cytochrome P450 2C19 (Homo sapiens) (UniProt P33261). In words: qHTS Assay for Inhibitors and Substrates of Cytochrome P450 2C19 (AID 899). Further: nearly all actives have a fitted effect of over 60% in size. Further: potency means the concentration at half of the fitted maximal effect. The procedure, abridged:
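Reactions contain 5nM enzyme, 10uM Luciferin-H EGE (KM) and 50mM KPO4; compound preincubates 10 min at 37C, NADPH regeneration starts turnover for 60 min. Luminescence after detection reagent gives activity.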

Unmarked numbers belong to inactive results. Inconclusive results are not listed. Calls of active or inactive are those of the source. Unless noted, the call rests on the fitted dose curve; in most records, active means well fitted curve in the direction sought with a large enough effect; inconclusive means small, poorly fitted or top-dose-only effect, or another doubt; inactive means no such curve, though single readings can be large; an effect the other way counts as inactive or inconclusive. Bounds are passed on as bounds.

Cytochrome P450 1A2 (Homo sapiens), sequence (P05177 whole entry, looked up): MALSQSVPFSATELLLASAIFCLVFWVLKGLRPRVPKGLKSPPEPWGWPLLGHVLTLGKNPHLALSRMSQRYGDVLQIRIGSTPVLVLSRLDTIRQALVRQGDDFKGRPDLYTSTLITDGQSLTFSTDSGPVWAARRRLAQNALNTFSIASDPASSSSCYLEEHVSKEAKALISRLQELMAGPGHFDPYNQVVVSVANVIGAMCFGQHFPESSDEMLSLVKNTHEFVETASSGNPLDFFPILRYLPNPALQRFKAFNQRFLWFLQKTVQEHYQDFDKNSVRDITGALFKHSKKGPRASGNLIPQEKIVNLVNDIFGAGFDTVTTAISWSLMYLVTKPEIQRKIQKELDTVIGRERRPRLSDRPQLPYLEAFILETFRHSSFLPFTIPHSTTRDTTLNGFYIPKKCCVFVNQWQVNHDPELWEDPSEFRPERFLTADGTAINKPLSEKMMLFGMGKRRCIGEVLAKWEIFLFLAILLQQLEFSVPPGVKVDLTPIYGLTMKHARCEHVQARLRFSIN
Glucocorticoid receptor (Homo sapiens), sequence (P04150 whole entry, looked up): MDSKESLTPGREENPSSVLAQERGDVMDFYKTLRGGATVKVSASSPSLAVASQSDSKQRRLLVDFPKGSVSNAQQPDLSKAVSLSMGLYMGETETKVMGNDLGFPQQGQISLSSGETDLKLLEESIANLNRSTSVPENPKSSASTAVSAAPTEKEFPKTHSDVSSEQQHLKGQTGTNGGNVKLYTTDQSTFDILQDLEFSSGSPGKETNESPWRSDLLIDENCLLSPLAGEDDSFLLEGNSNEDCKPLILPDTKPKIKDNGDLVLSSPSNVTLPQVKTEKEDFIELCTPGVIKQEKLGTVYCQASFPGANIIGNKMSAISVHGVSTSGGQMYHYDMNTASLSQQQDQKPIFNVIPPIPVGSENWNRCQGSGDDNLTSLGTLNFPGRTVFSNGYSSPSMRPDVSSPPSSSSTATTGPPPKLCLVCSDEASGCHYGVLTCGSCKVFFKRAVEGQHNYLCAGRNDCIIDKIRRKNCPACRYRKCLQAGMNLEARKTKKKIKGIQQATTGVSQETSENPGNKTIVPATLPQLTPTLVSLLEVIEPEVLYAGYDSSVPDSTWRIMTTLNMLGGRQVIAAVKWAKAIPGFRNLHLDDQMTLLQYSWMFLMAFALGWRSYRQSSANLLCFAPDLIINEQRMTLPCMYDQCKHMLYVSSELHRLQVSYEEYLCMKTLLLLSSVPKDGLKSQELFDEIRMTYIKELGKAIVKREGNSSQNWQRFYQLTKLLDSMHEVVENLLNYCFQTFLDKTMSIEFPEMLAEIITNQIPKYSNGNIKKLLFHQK
Guanine nucleotide-binding protein G(i) subunit alpha-1 (Homo sapiens), sequence (P63096 whole entry, looked up): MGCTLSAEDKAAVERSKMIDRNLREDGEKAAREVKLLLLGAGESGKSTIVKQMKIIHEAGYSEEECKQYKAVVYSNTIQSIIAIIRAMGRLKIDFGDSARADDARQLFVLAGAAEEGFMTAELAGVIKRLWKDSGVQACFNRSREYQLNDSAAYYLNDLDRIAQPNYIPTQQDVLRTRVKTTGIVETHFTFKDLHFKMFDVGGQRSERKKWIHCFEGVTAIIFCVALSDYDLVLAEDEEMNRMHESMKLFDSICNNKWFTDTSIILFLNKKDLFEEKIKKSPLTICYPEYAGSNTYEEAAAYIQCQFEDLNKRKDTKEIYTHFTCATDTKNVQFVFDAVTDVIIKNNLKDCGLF
Alpha-galactosidase A (Homo sapiens), sequence (P06280 whole entry, looked up): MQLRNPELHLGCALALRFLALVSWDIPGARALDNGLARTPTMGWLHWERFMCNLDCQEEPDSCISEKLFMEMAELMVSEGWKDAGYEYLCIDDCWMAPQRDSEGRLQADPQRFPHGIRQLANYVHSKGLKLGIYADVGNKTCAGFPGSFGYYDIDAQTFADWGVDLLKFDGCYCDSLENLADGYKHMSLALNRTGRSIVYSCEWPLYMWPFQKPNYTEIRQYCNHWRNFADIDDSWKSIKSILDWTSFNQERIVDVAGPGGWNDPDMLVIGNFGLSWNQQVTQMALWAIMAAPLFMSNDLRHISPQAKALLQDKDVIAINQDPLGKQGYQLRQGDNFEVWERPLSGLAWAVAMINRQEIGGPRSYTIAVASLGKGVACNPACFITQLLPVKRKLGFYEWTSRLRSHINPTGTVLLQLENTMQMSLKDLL
Pyruvate kinase PKM (Homo sapiens), sequence (P14618 whole entry, looked up): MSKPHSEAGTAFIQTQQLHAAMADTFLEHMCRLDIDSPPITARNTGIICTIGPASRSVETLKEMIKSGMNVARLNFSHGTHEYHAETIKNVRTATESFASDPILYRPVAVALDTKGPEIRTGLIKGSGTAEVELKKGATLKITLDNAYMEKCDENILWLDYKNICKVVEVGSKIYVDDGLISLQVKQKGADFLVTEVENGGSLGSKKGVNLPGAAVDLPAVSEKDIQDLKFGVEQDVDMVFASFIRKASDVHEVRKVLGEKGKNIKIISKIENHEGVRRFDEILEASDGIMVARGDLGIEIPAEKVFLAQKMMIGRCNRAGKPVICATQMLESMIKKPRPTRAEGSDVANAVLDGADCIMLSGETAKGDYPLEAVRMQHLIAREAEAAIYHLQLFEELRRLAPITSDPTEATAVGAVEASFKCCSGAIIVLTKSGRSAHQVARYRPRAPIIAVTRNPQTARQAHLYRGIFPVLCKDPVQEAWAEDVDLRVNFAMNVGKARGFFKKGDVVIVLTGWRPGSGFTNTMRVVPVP
Cytochrome P450 3A4 (Homo sapiens), sequence (P08684 whole entry, looked up): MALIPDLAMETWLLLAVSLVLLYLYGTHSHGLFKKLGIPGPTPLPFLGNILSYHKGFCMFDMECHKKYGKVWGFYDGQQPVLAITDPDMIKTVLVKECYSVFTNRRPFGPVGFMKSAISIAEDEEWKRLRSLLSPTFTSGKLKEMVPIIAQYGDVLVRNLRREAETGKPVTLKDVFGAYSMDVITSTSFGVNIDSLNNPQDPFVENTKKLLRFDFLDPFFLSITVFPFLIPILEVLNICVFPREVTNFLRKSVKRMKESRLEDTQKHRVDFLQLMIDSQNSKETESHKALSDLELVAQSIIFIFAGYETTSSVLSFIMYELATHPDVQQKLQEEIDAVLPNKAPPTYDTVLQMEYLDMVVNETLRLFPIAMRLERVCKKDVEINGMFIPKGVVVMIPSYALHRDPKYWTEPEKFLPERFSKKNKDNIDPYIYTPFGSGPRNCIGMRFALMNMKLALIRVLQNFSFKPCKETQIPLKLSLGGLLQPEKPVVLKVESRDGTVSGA
Muscarinic acetylcholine receptor M1 (Rattus norvegicus), sequence (P08482 whole entry, looked up): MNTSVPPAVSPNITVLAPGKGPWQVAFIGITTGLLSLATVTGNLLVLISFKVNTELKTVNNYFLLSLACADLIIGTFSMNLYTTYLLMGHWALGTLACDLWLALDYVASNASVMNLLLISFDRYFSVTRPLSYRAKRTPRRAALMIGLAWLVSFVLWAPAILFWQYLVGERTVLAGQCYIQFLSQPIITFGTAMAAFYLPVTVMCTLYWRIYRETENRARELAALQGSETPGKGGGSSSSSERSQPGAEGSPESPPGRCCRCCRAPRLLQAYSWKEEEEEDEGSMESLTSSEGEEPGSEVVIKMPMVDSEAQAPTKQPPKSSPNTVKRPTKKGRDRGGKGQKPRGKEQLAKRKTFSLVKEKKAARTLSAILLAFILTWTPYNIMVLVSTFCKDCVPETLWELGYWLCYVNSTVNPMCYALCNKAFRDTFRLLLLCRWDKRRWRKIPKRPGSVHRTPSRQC
3',5'-cyclic-AMP phosphodiesterase 4B (Homo sapiens), sequence (Q07343 whole entry, looked up): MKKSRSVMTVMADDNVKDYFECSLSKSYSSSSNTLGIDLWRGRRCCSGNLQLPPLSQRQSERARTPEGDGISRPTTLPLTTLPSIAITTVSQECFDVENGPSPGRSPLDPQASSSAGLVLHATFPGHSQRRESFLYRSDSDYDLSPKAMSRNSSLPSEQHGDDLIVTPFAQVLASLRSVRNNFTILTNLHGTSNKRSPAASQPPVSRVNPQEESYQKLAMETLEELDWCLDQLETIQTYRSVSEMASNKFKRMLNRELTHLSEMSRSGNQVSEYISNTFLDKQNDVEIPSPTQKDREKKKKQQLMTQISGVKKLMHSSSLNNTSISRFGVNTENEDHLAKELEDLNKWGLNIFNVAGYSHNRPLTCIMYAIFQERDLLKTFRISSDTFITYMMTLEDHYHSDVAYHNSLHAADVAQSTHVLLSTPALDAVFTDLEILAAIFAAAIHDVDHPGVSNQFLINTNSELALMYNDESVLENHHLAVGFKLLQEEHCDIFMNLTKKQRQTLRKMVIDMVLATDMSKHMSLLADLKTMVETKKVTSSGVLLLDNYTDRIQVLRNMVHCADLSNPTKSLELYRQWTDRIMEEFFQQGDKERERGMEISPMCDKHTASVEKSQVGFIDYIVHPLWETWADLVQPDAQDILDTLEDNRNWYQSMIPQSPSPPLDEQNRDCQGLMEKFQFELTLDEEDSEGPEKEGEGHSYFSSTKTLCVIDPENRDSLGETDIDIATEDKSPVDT
Cytochrome P450 2D6 (Homo sapiens), sequence (P10635 whole entry, looked up): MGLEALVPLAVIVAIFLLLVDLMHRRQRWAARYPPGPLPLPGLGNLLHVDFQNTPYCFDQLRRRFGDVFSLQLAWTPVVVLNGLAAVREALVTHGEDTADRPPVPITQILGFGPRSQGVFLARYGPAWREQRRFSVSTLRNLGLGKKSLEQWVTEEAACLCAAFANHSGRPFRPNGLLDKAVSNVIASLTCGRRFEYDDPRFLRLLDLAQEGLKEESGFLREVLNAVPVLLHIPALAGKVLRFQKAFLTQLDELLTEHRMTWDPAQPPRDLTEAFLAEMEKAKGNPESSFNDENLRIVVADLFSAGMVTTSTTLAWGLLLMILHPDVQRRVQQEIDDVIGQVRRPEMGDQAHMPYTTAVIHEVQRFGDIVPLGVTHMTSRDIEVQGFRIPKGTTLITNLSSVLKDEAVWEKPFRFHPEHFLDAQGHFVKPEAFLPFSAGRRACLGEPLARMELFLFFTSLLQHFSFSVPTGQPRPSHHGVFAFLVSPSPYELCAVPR

In the case of `Nc1nc(SCc2ccc([N+](=O)[O-])cc2)c2ncn([C@@H]3O[C@@H](CO)[C@@H](O)[C@H]3O)c2n1`, the activity change, negative = inhibition was -11.9% [at 38 µM] in [1] and 0.367% [at 38 µM] in assay [3]. In addition, the Potency result in assay [2], in [7], in assay [9], in [10] and in assay [14] was “inactive” each time. In addition, the activity, negative = inhibition in assay [4] was -17% [at 38 µM]. For the same compound, the Potency in assay [5] and in assay [6] was over 46 µM each time. For the same compound, the call in assay [8], in assay [11], in [12] and in assay [13] was inactive.

On to `COc1cc([C@H](O)CO)ccc1O`, for which the values for the activity change, negative = inhibition in [1] and in [3] were -0.627% [at 38 µM] and 2.95% [at 38 µM], respectively. The Potency entry in assay [2], in [7], in assay [9], in [10], in assay [15] and in assay [14] was “inactive” throughout. For the same compound, the activity, negative = inhibition in [4] was 17.1% [at 38 µM]. The Potency in [5] and in [6] was over 46 µM throughout. Moreover, the result in [8], in assay [11], in assay [12] and in assay [13] was inactive.

As to `Nc1nc(Cl)nc2c1ncn2[C@@H]1O[C@@H](CO)[C@@H](O)[C@H]1O`, the figures for the activity change, negative = inhibition in assay [1] and in assay [3] were -7.62% [at 38 µM] and 2.55% [at 38 µM], respectively. Besides, the Potency entry in assay [2], in [16] and in [15] was “inactive” throughout. For the same compound, the activity, negative = inhibition in assay [4] was 7.39% [at 38 µM]. For the same compound, the Potency in assay [5] and in assay [6] was over 46 µM each time. In addition, the call in assay [8], in assay [17], in [12] and in assay [13] was inactive.

As for `O=C(O)CCC/C=C\C[C@H]1[C@@H](/C=C\[C@@H](O)C2Cc3ccccc3C2)[C@H](F)C[C@H]1O`, the activity change, negative = inhibition in [1] is -14.7% [at 38 µM]; in assay [3], 14.3% [at 38 µM]. In addition, the Potency result in assay [2], in assay [16], in [18], in [19] and in assay [20] was “inactive” in each case. The activity, negative = inhibition in assay [4] was 9.41% [at 38 µM]. For the same compound, the Potency in assay [5] and in [6] was over 46 µM throughout.

Take `CCNc1ncc2nc(CCc3ccccc3)c(=O)n(C)c2n1`: the activity change, negative = inhibition in assay [1] was -11.6%; in assay [3], -7.02%. Besides, the Potency in assay [2] was 2.51 µM (active); in assay [5], over 9.22 µM; in [6], over 46 µM; in assay [19], 1.58 µM (active); in assay [20], 2.51 µM (active). For the same compound, in assay [4], the activity, negative = inhibition was -0.83%. Further, the Potency entry in [16] and in [9] was “inactive” in each case.
